Values joined by “and” are separate entries in the source; they are usually repeats but may differ in a detail not shown here. Identical values can stand only once. Active and inactive are the calls of the source. How the source made its calls: active means hit-call score of the fitted dose curve at least 0.9, where 1 is the maximum; inactive means score below 0.9.

This test in a line: CCTE_Shafer_MEA_dev_mutual_information_norm: CCTE's Neural Network Formation Assay for Mutual Information Normalization, Shafer Lab (AID 2284091).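 On AC50: potency is for a decrease in mutual information relative to DMSO.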 On the procedure:
CCTE_Shafer_MEA_dev assay is conducted using Axion Biosystems 48 well microelectrode array (MEA) plates and Maestro recording system. Each well of the MEA plate contains a grid of 16 microelectrodes embedded in the culture surface. Electrically active cells, such as neurons, can be cultured over the electrodes, and electrical activity in these cells can be recorded extracellularly. The spontaneous firing of neurons is captured from each electrode on a microsecond timescale providing both temporally and spatially precise data. […] The CCTE_Shafer_MEA_dev assay uses primary cultures of rat cortical neurons. Recordings are made on days post-plating 5, 7, 9 and 12. As these cultures mature over time, neural networks develop functional activity and form cohesive networks in which electrical activity can be highly coordinated. CCTE_Shafer_MEA_dev_mutual_information_norm is 1 of 19 assay components of the CCTE_Shafer_MEA_dev assay. It is a measure of shared information between electrodes during a recording in a microelectrode array (MEA) using Axion Biosystems Maestro 768 channel amplifier with the AxIS adaptive spike detector. To collapse across multiple recordings made on days post-plating 5, 7, 9 and 12, the trapezoidal area-under-the-curve of the component is calculated.Data from the assay component CCTE_Shafer_MEA_dev_mutual_information_norm was analyzed into 1 assay endpoint. This assay endpoint, CCTE_Shafer_MEA_dev_mutual_information_norm, was analyzed in the negative analysis fitting direction relative to DMSO as the negative control and baseline of activity. Using a type of functional reporter, gain or loss-of-signal activity can be used to understand electrical activity.
On the day prior to culture, each well was coated thoroughly with 150 uL of 0.05% polyethyleneimine (PEI, Sigma Cat P3143) in 50 mM HEPES (Sigma Cat H7523) at a pH of 8. The plate was incubated at 37C for one hour. PEI was rinsed out with 500 uL of sterile water three times. Plates were stored at 4C until the day of culture. This culture was plated at a seeding density of 1.5 x 10^5 cells/well on a 48-well MEA plate, prepared as described above. Cells were administered via a 25 uL media/laminin ([…]; Sigma Cat L2020-1MG) drop directly onto the microelectrode array, as adding the cells with the laminin results in better attachment than pre-coating with laminin. After 2 hours, an additional 475 uL of cortical media was added and the cells returned to the incubator. Exposure starts at day 0 of plating and is continued over twelve days of network development until the experiment is terminated. Cells are fed with fresh medium on DIV 5 and 9, following the recordings on those days. The entire volume of media in the well is exchanged and any vehicle or compound treatment is renewed. Complete details are found in OP-NHEERL/ISTD/SBB/TJS/2015-03-r0 (available on request, email shafer.tim@epa.gov). Measurement of the electrical activity is non-invasive, and recordings can be made from the same plate over multiple different days of the culture. In cortical neurons, this allows for the measurement of extracellular action potentials over the period during which networks form in the MEA plate.
Turning to `CC(C)(C)NCC(O)c1cc(O)cc(O)c1` (stereo not given), the outcome was inactive.

As to `COc1ccc2cc3[n+](cc2c1OC)CCc1cc2c(cc1-3)OCO2`, the concentration at half-maximal activity (AC50) is 92.6 nM (active). With `C[C@H](CS)C(=O)N1CCC[C@H]1C(=O)O`, the molecule was called inactive.

As for `c1cc2ccc3ccc4ccc5cccc6c(c1)c2c3c4c56`, the molecule was classed as inactive. Consider `NC(N)=Nc1nc(CSCCC(N)=NS(N)(=O)=O)cs1`, for which the result was inactive. Consider `c1ccc2cc3c4ccccc4c4ccccc4c3cc2c1`, for which the call was inactive. On to `CC1(C)S[C@@H]2[C@H](NC(=O)[C@H](N)c3ccccc3)C(=O)N2[C@H]1C(=O)O`, for which the outcome was inactive. Consider `[Cl-].[Cl-].[NH2-].[NH2-].[Pt+4]`, for which the molecule was classed as inactive.

Consider `Cc1c(O)cccc1C(=O)N[C@@H](CSc1ccccc1)[C@H](O)CN1C[C@H]2CCCC[C@H]2C[C@H]1C(=O)NC(C)(C)C`, for which the AC50 was 772 nM (active).

Regarding `CNCCC(Oc1ccc(C(F)(F)F)cc1)c1ccccc1` (stereo not given), the AC50 is 2580 nM (active). With `CN(C)C(=O)C(CCN1CCC(O)(c2ccc(Cl)cc2)CC1)(c1ccccc1)c1ccccc1`, the AC50 was 112 nM (active) and 60.7 nM (active) and 621 nM (active). Turning to `CC1(C)S[C@@H]2[C@H](NC(=O)[C@H](N)c3ccc(O)cc3)C(=O)N2[C@H]1C(=O)O`, the call was inactive. Same read-out and setting: for `CN(C)CCC(c1ccc(Cl)cc1)c1ccccn1` (stereo not given) the value was “inactive”. As to `CC[C@H](C)C(=O)O[C@H]1CCC=C2C=C[C@H](C)[C@H](CC[C@@H]3C[C@@H](O)CC(=O)O3)[C@H]21`, the AC50 is 353 nM (active) and 881 nM (active). As for `C[C@@H]1C[C@H]2[C@@H]3CCC4=CC(=O)C=C[C@]4(C)[C@@]3(F)[C@@H](O)C[C@]2(C)[C@@]1(O)C(=O)CO`, the outcome was inactive.

Usually AC50 stands for the concentration giving half of the maximal activity seen.
